Pf Dd2 growth: blocks in vitro growth of P. falciparum Dd2 | P. falciparum Dd2 growth, SYBR Green, 72 h | Potency, µM (series often up to 28.9 µM), for the others: top-dose activity, negative = inhibition, actives largely listed as inhibitors | 4.3% of 120,000 active | AID 1347417; active = well fitted inhibition curve with a large enough effect;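 note: plate controls were DMSO vehicle for no effect and reference drug for full effect; nearly all actives have a fitted effect of over 65% in size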
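Infected erythrocytes (Dd2, 0.3% parasitemia, 2.5% hematocrit final) are added to compound in RPMI-1640/Albumax II medium, grown 72 h at 37C in low oxygen, then lysed with saponin/Triton-X containing SYBR Green and read by fluorescence.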
The depositor's hits bear a star; i = inactive; [ ] = remark or other dose. This is one part of a sample in which hits are shown more often than they occur. Potency is the fitted concentration of half-maximal effect.

SMILES	Pf Dd2 growth
CC(C)CCN1CCC(N2CCN(S(=O)(=O)c3ccc(Cl)cc3)CC2)C1=O (stereo not given)	0%
COc1ccc(NC(=O)c2c(C)oc3ccc(O)c(CN4CCCC(C)C4)c23)cc1Cl (stereo not given)	0.4µM*
COc1cccc(NC(=O)Cn2c(=O)n(Cc3ccc(C(=O)NCc4ccc(C)cc4)cc3)c(=O)c3ccccc32)c1	-25%
Cc1c(CC(=O)NC(C)C2CC2)c2c(n1Cc1ccccc1F)CCCC2=O (stereo not given)	10µM*
COc1cccc(CN2CCOCCNC(=O)CC2)c1	-12%
CCOc1nccnc1NC1CCN(C(=O)c2cccs2)CC1	i[5.79 µM]
CCc1ccc(N2C(=O)CSC23C(=O)N(Cc2cccc(F)c2)c2ccccc23)cc1 (stereo not given)	-11%
Cc1[nH]c2ccccc2c1CN1CCc2nc(N3CCOCC3)[nH]c(=O)c2CC1	i[5.79 µM]
CCNC(=O)N1CCC(Oc2ccccc2)C1 (stereo not given)	-17%
COc1ccccc1NC(=O)c1sc2nc(C)c(C(=O)Nc3ccc(C)cc3C)c(-c3ccc(C)o3)c2c1N	11µM*
COCCn1nc2n(c1=O)CCN(Cc1ccc3cc[nH]c3c1)CC2	0%
O=C(NCCc1ccccc1)c1noc(-c2ccc(F)cc2)n1	11%
COc1cc(C2Nc3c(C)cc(C)cc3-c3cc(C)nn32)cc(OC)c1O (stereo not given)	-4%
CCC(=O)Oc1ccc(/C=C(\C#N)c2nc3ccccc3[nH]2)cc1OC	-12%
O=C(Cc1ccc(F)cc1)N1CC(F)(F)C[C@H]1c1nc(C2CC2)no1	-7%
Cc1ccc(NC(=O)Cn2cccc2-c2nc(-c3ccc4c(c3)OCO4)no2)cc1C	166%
COc1cccc(N2C(=O)NC(=NC3CCCCC3)C23CCN(C(=O)OCc2ccccc2)C3)c1 (stereo not given)	i
Cn1nccc1C(=O)NCCc1noc(-c2ccccc2)n1	i
COc1ccccc1C(=O)Nc1ccc([C@H]2OCC(=O)N(Cc3cccnc3)[C@@H]2CO)cc1	-19%
COc1ccccc1[C@@H]1CN(C(=O)c2cc(C(C)C)[nH]n2)C[C@H]1C(=O)O	-16%
COc1ccc(CN2CCCC(CNC(=O)NC(C)C)C2)cc1O (stereo not given)	-22%
O=C1Nc2ccc(-c3cccs3)cc2C(=O)N2CC[C@H](NS(=O)(=O)c3ccc(Cl)cc3)C[C@@H]12	-4%
O=C(Nc1ccc(Cl)cc1Cl)c1cn2c(n1)CN(C(=O)c1cccnc1)CC2	-26%
COc1cc(OC)c(NC(c2nnc(-c3ccccc3)o2)c2ccc(F)cc2Cl)cc1Cl (stereo not given)	6.3µM*
CCOc1cc(CNC(=O)C2CCN(c3nc4ccccc4[nH]3)CC2)cc(OCC)c1OCC	29%
SMILES	Pf Dd2 growth
CN(Cc1cccc2ccccc12)C1CCCc2ccccc21 (stereo not given)	11µM*
Cc1c(CN2CCC(O)(c3ccccc3)[C@H](N3CCCC3)C2)cnn1C (stereo not given in full)	0.45µM*
CCOC(=O)CCNC(=O)N1CCc2c(nc3cc(-c4ccccc4)[nH]n3c2=O)C1	i
C=CCNC(=O)N[C@H]1CO[C@H]2[C@@H]1OC[C@@H]2Nc1nccc(-c2ccccc2OC)n1	-11%[44.1 µM]
CNC(=O)N1CCC(C2CCN(C(=O)CCc3cccc(OC)c3)C2)CC1 (stereo not given)	-23%
O=C1NC(=NC2CCCCC2)C2(CCCN(Cc3ccccc3)C2)N1c1cc(F)cc(F)c1 (stereo not given)	7.1µM*
COC(=O)c1cccc(C(=O)NC2CCCN(CCCc3ccccc3)C2)c1 (stereo not given)	8.9µM*
CCCOc1ccc(-c2nn(-c3ccccc3)cc2C2NC(=O)NC(C)=C2C(=O)OC)cc1C (stereo not given)	10µM*
Cc1noc(-c2ccc(OC3CN(C(=O)c4ccoc4)C3)cc2)n1	i[5.79 µM]
C=CCCC(CN1CCOCC1)Oc1ccc(Cn2ccnc2)cn1 (stereo not given)	-15%
CCN(CC)C(=O)CCC1CCN(C(=O)c2ccccc2F)CC1	1%
CCOCCn1c(=O)[nH]c2cc(C(=O)N(C)CCc3noc(C)n3)ccc21	-8%
O=C(Cn1c(-c2cccs2)cc2cc(F)ccc21)NCCCN1CCN(c2ccc(F)cc2)CC1	6.3µM*
COc1ccc(C)cc1-c1ccc(COc2ccc3c(cnn3CCC(=O)O)c2)cc1	i
O=C(c1ccccc1)N1CCC2(COc3ccncc3[S+](=O)([O-])N2)C1 (stereo not given)	5%
CC1(COc2cccnc2)COc2ccc(C(=O)NC3CCC(O)CC3)cc2N1 (stereo not given)	-21%[44.1 µM]
CCN(Cc1ccncc1)C(=O)c1cc(-c2cnc(C)nc2)nc2c(C)cccc12	-21%
CC(C)c1nc2c(NC(=O)COc3ccccc3)cccn2n1	i
CCOC(=O)C1(Cc2ccccc2)CCCN(S(=O)(=O)c2ccc(OC)c(OC)c2)C1 (stereo not given)	i
O=C(c1nc(-c2cc(Cl)cc(Cl)c2)c2ccccn12)N1CCN(c2ncccn2)CC1	i
CCc1noc(-c2cn(C3CCN(C(=O)c4ccc[nH]4)CC3)nn2)n1	i
CCCSCCCNC(=O)C1CCN(C(=O)c2cc3sccc3n2C)CC1	14µM*
CC1(C(=O)N2CCCC(CCc3ccc(F)c(F)c3)C2)CC1 (stereo not given)	i
Oc1ccc(-c2nc(-c3ccccc3)c(-c3ccc(Br)cc3)[nH]2)cc1	6.3µM*
COCCC(=O)N1CCCC(c2nc(CCOc3cccc(C)c3)no2)C1 (stereo not given)	-8%
SMILES	Pf Dd2 growth
Cc1cc(C)c2c(=O)c3c(oc2c1)C(=O)N(Cc1ccco1)C3c1ccc(F)cc1 (stereo not given)	11%
CC(C)C(=O)N1CCC2(CC1)OC(=O)N(Cc1ncccn1)C2(C)c1ccccc1 (stereo not given)	i
COc1ccc(C(=O)N2CC3(Cc4ccccc4N(C(C)=O)C3)C2)cc1	-20%
COc1ccc(NC(=O)c2c(NC(=O)c3ccc(Br)cc3)sc3c2CCCC3)cc1	-9%
CN(C)c1ccc(C(=O)N2CCC3(CC2)N=C(c2ccc(Br)cc2)NO3)cc1	i
COc1ccc(-c2ccc3c(c2)C(=O)N2C[C@@H](NS(=O)(=O)c4ccc(F)cc4)C[C@H]2C(=O)N3)cc1	-18%
O=C(c1nc(-c2ccc(F)cc2)c2ccccn12)N1CCOCC1	13%[44.1 µM]
O=C(c1ccc(Cl)cc1)N1CC2(CCN(C3COC3)CC2)Cc2ccccc21	10%
Cc1cccc(CSc2nc3cc(C(=O)NC4CCCC4)ccc3c(=O)n2Cc2ccccc2)c1	18%
Cc1ccc(S(=O)(=O)Nc2cccn3nc(C4CCC4)nc23)cc1	-21%
CNC(=O)NC[C@H]1CCN(Cc2ccc(OC)c(OC)c2Cl)C[C@H]1N(C)C	-3%
Cc1noc(C)c1CNC(=O)C1CCCNC1 (stereo not given)	8%
O=C(N1CCCC1)N1CCN(c2ncnc3sccc23)CC(O)C1 (stereo not given)	-3%
O=C(c1ccccc1)N1CCCC(c2nn(-c3ccccc3)c(=O)[nH]2)C1 (stereo not given)	-24%
CCC(Cc1ccccc1)NC(=O)Cn1ncc2c3ccccc3n(Cc3ccc(F)cc3)c2c1=O (stereo not given)	-5%
